# Key:
# Test in all cases: yeast three-hybrid, YBZ-1, SC-Leu-His + 0.5 mM 3-AT, 4 days
# Conditions in all cases: tags: N-Gal4 AD-HA kept; label: inside an RPR1-promoter hybrid RNA with tandem MS2 sites; ssRNA
# PUM1 PUF domain R5-GSK = PUM1 PUF domain R5-GSK (Homo sapiens, UniProt Q14671 828-1176, C1007G;R1008S;Q1011K)
# Summary of the method: (§1)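 The interaction score is the logarithmic change in variant frequency from input to selection. It uses log2, with a pseudocount of 1 for absent variants, and frequencies came from PCR-amplified, Illumina-sequenced repeat regions. The libraries were Pumilio-1 PUF domains randomized at the three base-contacting residues per repeat, co-expressed with matching RNA elements in strain YBZ-1 (LexA–MS2 coat fusion, HIS3 reporter). Plating lasted four days on SC-Leu (input) or SC-Leu-His + 0.5 mM 3-AT (selection).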
# PUM1 PUF domain R4-DYS = PUM1 PUF domain R4-DYS (Homo sapiens, UniProt Q14671 828-1176, N971D;H972Y;Q975S)
# Summary of the method: as §1
# PUM1 PUF domain R5-TPR = PUM1 PUF domain R5-TPR (Homo sapiens, UniProt Q14671 828-1176, C1007T;R1008P;Q1011R)
# Summary of the method: as §1
# PUM1 PUF domain R2-LHR = PUM1 PUF domain R2-LHR (Homo sapiens, UniProt Q14671 828-1176, N899L;Y900H;Q903R)
# Summary of the method: as §1
# PUM1 PUF domain R3-LWL = PUM1 PUF domain R3-LWL (Homo sapiens, UniProt Q14671 828-1176, C935L;R936W;Q939L)
# Summary of the method: as §1
# PUM1 PUF domain R8-RYQ = PUM1 PUF domain R8-RYQ (Homo sapiens, UniProt Q14671 828-1176, N1122R)
# Summary of the method: as §1
# PUM1 PUF domain R8-AWQ = PUM1 PUF domain R8-AWQ (Homo sapiens, UniProt Q14671 828-1176, N1122A;Y1123W)
# Summary of the method: as §1
# PUM1 PUF domain R3-APR = PUM1 PUF domain R3-APR (Homo sapiens, UniProt Q14671 828-1176, C935A;R936P;Q939R)
# Summary of the method: as §1
# PUM1 PUF domain R3-GRC = PUM1 PUF domain R3-GRC (Homo sapiens, UniProt Q14671 828-1176, C935G;Q939C)
# Summary of the method: as §1
# PUM1 PUF domain R7-CTR = PUM1 PUF domain R7-CTR (Homo sapiens, UniProt Q14671 828-1176, S1079C;N1080T;E1083R)
# Summary of the method: as §1
# PUM1 PUF domain R7-EPD = PUM1 PUF domain R7-EPD (Homo sapiens, UniProt Q14671 828-1176, S1079E;N1080P;E1083D)
# Summary of the method: as §1
# PUM1 PUF domain R7-QGG = PUM1 PUF domain R7-QGG (Homo sapiens, UniProt Q14671 828-1176, S1079Q;N1080G;E1083G)
# Summary of the method: as §1
# PUM1 PUF domain R1-MPR = PUM1 PUF domain R1-MPR (Homo sapiens, UniProt Q14671 828-1176, S863M;R864P;Q867R)
# Summary of the method: as §1
# PUM1 PUF domain R1-KCQ = PUM1 PUF domain R1-KCQ (Homo sapiens, UniProt Q14671 828-1176, S863K;R864C)
# Summary of the method: as §1
# PUM1 PUF domain R1-RRE = PUM1 PUF domain R1-RRE (Homo sapiens, UniProt Q14671 828-1176, S863R;Q867E)
# Summary of the method: as §1
# PUM1 PUF domain R6-IFN = target: T1, PUM1 PUF domain R6-IFN (Homo sapiens, UniProt Q14671 828-1176, N1043I;Y1044F;Q1047N)
# T1 sequence: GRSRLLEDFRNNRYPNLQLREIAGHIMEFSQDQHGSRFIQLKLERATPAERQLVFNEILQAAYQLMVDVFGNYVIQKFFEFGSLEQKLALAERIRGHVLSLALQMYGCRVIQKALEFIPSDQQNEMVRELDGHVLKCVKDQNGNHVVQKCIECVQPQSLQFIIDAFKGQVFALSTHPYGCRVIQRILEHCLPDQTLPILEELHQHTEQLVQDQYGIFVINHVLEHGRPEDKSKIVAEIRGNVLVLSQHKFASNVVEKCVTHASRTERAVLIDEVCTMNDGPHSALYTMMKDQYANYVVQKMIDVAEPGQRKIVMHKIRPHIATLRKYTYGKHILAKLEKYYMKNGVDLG
# Summary of the method: as §1
# PUM1 PUF domain R1-KNI = PUM1 PUF domain R1-KNI (Homo sapiens, UniProt Q14671 828-1176, S863K;R864N;Q867I)
# Summary of the method: as §1
# PUM1 PUF domain R3-EWR = PUM1 PUF domain R3-EWR (Homo sapiens, UniProt Q14671 828-1176, C935E;R936W;Q939R)
# Summary of the method: as §1
# PUM1 PUF domain R3-DWQ = PUM1 PUF domain R3-DWQ (Homo sapiens, UniProt Q14671 828-1176, C935D;R936W)
# Summary of the method: as §1
# PUM1 PUF domain R8-CYC = PUM1 PUF domain R8-CYC (Homo sapiens, UniProt Q14671 828-1176, N1122C;Q1126C)
# Summary of the method: as §1
sequence,measurement,setting,value
GGCUAGAACUAGUGGAUCCCCCGGCGCCCGGCGGCUCGAGCCCGGGUAAGUGUUAAUAGUCUGCAUGCCGCCGGGCGCCAUGCCUGCAGGUCGACUCUAGAAAACAUG,binding signal,PUM1 PUF domain R5-GSK,2.59 log2 enrichment (interaction score)
GGCUAGAACUAGUGGAUCCCCCGGCGCCCGGCGGCUCGAGCCCGGGUAAGUGUAUAUAGUCUGCAUGCCGCCGGGCGCCAUGCCUGCAGGUCGACUCUAGAAAACAUG,binding signal,PUM1 PUF domain R4-DYS,7.01 log2 enrichment (interaction score)
GGCUAGAACUAGUGGAUCCCCCGGCGCCCGGCGGCUCGAGCCCGGGUAAGUGUCAAUAGUCUGCAUGCCGCCGGGCGCCAUGCCUGCAGGUCGACUCUAGAAAACAUG,binding signal,PUM1 PUF domain R5-TPR,5.18 log2 enrichment (interaction score)
GGCUAGAACUAGUGGAUCCCCCGGCGCCCGGCGGCUCGAGCCCGGGUAAGUGUAAAAAGUCUGCAUGCCGCCGGGCGCCAUGCCUGCAGGUCGACUCUAGAAAACAUG,binding signal,PUM1 PUF domain R2-LHR,3.5 log2 enrichment (interaction score)
GGCUAGAACUAGUGGAUCCCCCGGCGCCCGGCGGCUCGAGCCCGGGUAAGUGUAAAUAGUCUGCAUGCCGCCGGGCGCCAUGCCUGCAGGUCGACUCUAGAAAACAUG,binding signal,PUM1 PUF domain R4-DYS,4.45 log2 enrichment (interaction score)
same,binding signal,PUM1 PUF domain R3-LWL,2.69 log2 enrichment (interaction score)
same,binding signal,PUM1 PUF domain R8-RYQ,4.32 log2 enrichment (interaction score)
same,binding signal,PUM1 PUF domain R8-AWQ,3.01 log2 enrichment (interaction score)
same,binding signal,PUM1 PUF domain R3-APR,2.66 log2 enrichment (interaction score)
same,binding signal,PUM1 PUF domain R3-GRC,3.23 log2 enrichment (interaction score)
GGCUAGAACUAGUGGAUCCCCCGGCGCCCGGCGGCUCGAGCCCGGGUAAGGGUAAAUAGUCUGCAUGCCGCCGGGCGCCAUGCCUGCAGGUCGACUCUAGAAAACAUG,binding signal,PUM1 PUF domain R8-RYQ,2.37 log2 enrichment (interaction score)
GGCUAGAACUAGUGGAUCCCCCGGCGCCCGGCGGCUCGAGCCCGGGUAAGUUUAAAUAGUCUGCAUGCCGCCGGGCGCCAUGCCUGCAGGUCGACUCUAGAAAACAUG,binding signal,PUM1 PUF domain R7-CTR,2.95 log2 enrichment (interaction score)
same,binding signal,PUM1 PUF domain R7-EPD,3.42 log2 enrichment (interaction score)
same,binding signal,PUM1 PUF domain R7-QGG,3.51 log2 enrichment (interaction score)
GGCUAGAACUAGUGGAUCCCCCGGCGCCCGGCGGCUCGAGCCCGGGUAAGUGUAAAUUGUCUGCAUGCCGCCGGGCGCCAUGCCUGCAGGUCGACUCUAGAAAACAUG,binding signal,PUM1 PUF domain R1-MPR,3.08 log2 enrichment (interaction score)
same,binding signal,PUM1 PUF domain R1-KCQ,3.28 log2 enrichment (interaction score)
same,binding signal,PUM1 PUF domain R1-RRE,2.91 log2 enrichment (interaction score)
GGCUAGAACUAGUGGAUCCCCCGGCGCCCGGCGGCUCGAGCCCGGGUAAGUGUACAUAGUCUGCAUGCCGCCGGGCGCCAUGCCUGCAGGUCGACUCUAGAAAACAUG,binding signal,PUM1 PUF domain R4-DYS,5.76 log2 enrichment (interaction score)
GGCUAGAACUAGUGGAUCCCCCGGCGCCCGGCGGCUCGAGCCCGGGUAAGUGUAAAUGGUCUGCAUGCCGCCGGGCGCCAUGCCUGCAGGUCGACUCUAGAAAACAUG,binding signal,PUM1 PUF domain R1-RRE,2.12 log2 enrichment (interaction score)
GGCUAGAACUAGUGGAUCCCCCGGCGCCCGGCGGCUCGAGCCCGGGUAAGUGAAAAUAGUCUGCAUGCCGCCGGGCGCCAUGCCUGCAGGUCGACUCUAGAAAACAUG,binding signal,PUM1 PUF domain R6-IFN,5.05 log2 enrichment (interaction score)
GGCUAGAACUAGUGGAUCCCCCGGCGCCCGGCGGCUCGAGCCCGGGUAAGUGUAAAUCGUCUGCAUGCCGCCGGGCGCCAUGCCUGCAGGUCGACUCUAGAAAACAUG,binding signal,PUM1 PUF domain R1-MPR,2.06 log2 enrichment (interaction score)
same,binding signal,PUM1 PUF domain R1-KNI,4.2 log2 enrichment (interaction score)
same,binding signal,PUM1 PUF domain R1-RRE,3.92 log2 enrichment (interaction score)
GGCUAGAACUAGUGGAUCCCCCGGCGCCCGGCGGCUCGAGCCCGGGUAAGUGUAAGUAGUCUGCAUGCCGCCGGGCGCCAUGCCUGCAGGUCGACUCUAGAAAACAUG,binding signal,PUM1 PUF domain R3-LWL,4.64 log2 enrichment (interaction score)
same,binding signal,PUM1 PUF domain R3-EWR,0.97 log2 enrichment (interaction score)
same,binding signal,PUM1 PUF domain R3-APR,1.67 log2 enrichment (interaction score)
same,binding signal,PUM1 PUF domain R3-GRC,0.66 log2 enrichment (interaction score)
GGCUAGAACUAGUGGAUCCCCCGGCGCCCGGCGGCUCGAGCCCGGGUAAGUGUAAUUAGUCUGCAUGCCGCCGGGCGCCAUGCCUGCAGGUCGACUCUAGAAAACAUG,binding signal,PUM1 PUF domain R3-LWL,4.13 log2 enrichment (interaction score)
same,binding signal,PUM1 PUF domain R3-EWR,3.22 log2 enrichment (interaction score)
same,binding signal,PUM1 PUF domain R3-APR,2.28 log2 enrichment (interaction score)
same,binding signal,PUM1 PUF domain R3-DWQ,4.15 log2 enrichment (interaction score)
same,binding signal,PUM1 PUF domain R3-GRC,1.22 log2 enrichment (interaction score)
GGCUAGAACUAGUGGAUCCCCCGGCGCCCGGCGGCUCGAGCCCGGGUAAGCGUAAAUAGUCUGCAUGCCGCCGGGCGCCAUGCCUGCAGGUCGACUCUAGAAAACAUG,binding signal,PUM1 PUF domain R8-CYC,2.77 log2 enrichment (interaction score)
same,binding signal,PUM1 PUF domain R8-AWQ,2.11 log2 enrichment (interaction score)
